From PubChem BioAssay AID1159506 (National Center for Advancing Translational Sciences (NCATS), 2015) come the findings set out here.

Whole data set: some 59,000 sequences, median the read-out near -0.00055, cut for the lowest 2% near -2. Only a selection was taken, and the lowest values are over-represented in it overall.

A short description of the assay: Identification of proteins required for the processing of the EWS-FLI1 nascent transcript.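 Further: robust z of luciferase light less the median z of siRNAs with the same seed.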 Conditions: TC32 Ewing sarcoma NR0B1-luc vs CMV-luc (EWS-FLI1 target promoter against control promoter), 48 h; screened at 20 nM (by protocol). As for the experimental part: Ewing sarcoma (ES) cells depend on the EWS-FLI1 fusion transcription factor for cell survival. Using an assay of EWS-FLI1 activity and genome-wide siRNA screening we have identified proteins required for the processing of the EWS-FLI1 nascent transcript. Parallel genome-wide siRNA-mediated RNAi screens were conducted in Ewing sarcoma TC32 cell lines expressing a luciferase (luc) reporter protein driven by either the promoter of the EWS-FLI1 target gene NR0B1 (TC32-NR0B1-luc) or the CMV promoter (TC32-CMV-luc). Luciferase activity was assessed 48 hours post siRNA-transfection.
Twenty microl of serum-free media containing Lipofectamine RNAiMax (0.05 microl) was added to wells containing siRNA (0.8 pmol). Lipid and siRNA were allowed to complex for 45 min at ambient temperature before addition of 600 cells in RPMI-1640, 20% FBS to yield final transfection mixtures containing 20 nM siRNA in RPMI-1640, 10% FBS. Luciferase expression was measured using OneGlo (Promega, Madison, WI). The genome-wide screening campaign was conducted using Ambion's human genome library version 4.1 (Ambion, Austin TX). This library targets approximately 21000 human genes, three siRNAs per gene. Each siRNA is arrayed in an individual well of a 384-well plate. Parallel transfections were conducted in TC32-NR0B1-luc and TC32-CMV-luc cell lines and luciferase expression (OneGlo, Promega) was assayed 48 h later on a PerkinElmer Envision 2104 Multilabel plate reader (PerkinElmer, Waltham, MA). Qiagen's AllStars Negative control was incorporated on all screening plates for normalization (16 wells per plate). Qiagen, Germantown, MDsiGL4 was incorporated as a positive transfection control (16 wells per plate) on all plates. […] The raw luciferase data for the NR0B1- and CMV-luc screens were normalized and z-score-MAD transformed using standard methods (Chung et al., 2008). The miRNA-like seed sequence of every siRNA was determined and the median z-score for all siRNA sequences with the same seed sequence was calculated. This z-score was subtracted from the z-score associated with each siRNA with that seed sequence to generate a seed-adjusted z-score value (Z) that was used when the results for the three siRNAs corresponding to each gene were compared (Marine et al., 2012)
Sequence UAUAAAUCAACGGAUUCAG against OR5I1 displayed a seed-corrected z-score of 0.416. For UUCAGCACAGAGAAAUUCG against SHISA2, the seed-corrected z-score was 1.31. With UUCAUUUAAAUUCUAACAC against SYNC the figure was 0.372; with UGCUAUAGCACCAACAGCC against CLCN5, -2.8; with AUACGUGUUCUCAAUGAUC against RNF121, 0.696. With UUCUGUGCUACUUUGUGCU against SSR3 the figure was 1.19; with UACAGCAUCGUCUUCUACC against TMEM246, 0.565. With UACCCAUACGGAGUAGCGA against ASMTL the figure was -0.0723; with UGGGUAGUUAGACUUGAUC against ZNF160, -2.52; with UCAUAGGUCACAAAGGUGC against KIF9, 0.0712. With UAUCUUGCUGGUGUGUGUG against MAX, the seed-corrected z-score was -0.878. With UUAACCGAUAUAUCCAUGG against LRRTM4 the figure was 0.0172; with UUCUUUCGCAUUGCAAUGC against CMC2, 0.187; with UGAACAUUGAGUAACGAAC against ORAOV1, 0.0373. UUUGUAGCAAGGAAUACAG against OR7A5: the seed-corrected z-score is -3.5.

UUGGAUACAAAGGAACAAC against DHX32 yielded a seed-corrected z-score of -0.291. With UUCUCAUCAAACUCUACAC against OLFML3 the figure was 0.213. UCUUCGUCCACAUUGGUUC against EPG5 came in with a seed-corrected z-score of -11.6. Sequence UUUUGUAUGUAGACAUUGG against DEFB135 showed a seed-corrected z-score of -0.8.

The sequence UGCAUGGUGAUAGUCAGGU against CD7 showed a seed-corrected z-score of -0.0598. As to AUAGUAAUCAUCCAGAGCA against ARHGEF35, the seed-corrected z-score worked out at -0.685. With UUGAAGACCAGGUAUUCCC against AGBL4 the figure was -0.596; with AUAGUAAGCAGCCUUCUGC against HOXD3, -3.99. As to UAGAGUUUCGGUUUAAAUG against RBBP5, the seed-corrected z-score was 0.215. With UUUGAUCUCAUCGGUGCCC against PIAS1 the figure was -0.0672; with UACCGAUUGUGAAUGAACC against NHS, -17; with UUCGUAAGUGGUCCAGUUC against GSE1, 1.07. With AAUGUCAUUGCUGCGGUCC against SH3KBP1 the figure was -0.331; with UCCGUUUCCAUAAUUACAG against SCUBE1, -0.917; with AUCCAUCAAAGCGAUAUUC against GBE1, -1.06. With AAAUGUUCACCUGUCUUCU against RPS4Y1 the figure was -0.188; with UUCAAUGAUAAUAAGGUUG against SF3B3, -3.05. In the case of UAAGCGGUUCAUGCUGUGG against CPA5, the seed-corrected z-score was -0.872. The sequence UCUUGUGGAUGUAAUAUGC against SIMC1 had a seed-corrected z-score of -0.283.

On to UCCUUGGACAUCAAGAGCC against C16orf91, for which the seed-corrected z-score is -0.516. With UCCCAUACCAUCCACAGUG against SGCZ the figure was 0.248.
